Assay outcomes deposited in PubChem BioAssay by National Center for Advancing Translational Sciences (NCATS).
Gal4-VP16 FLuc: Gal4-VP16 reporter inhibition counter-screen; AID 2546; 310,000 compounds, 3.5% hits; Drosophila S2 Gal4-VP16 UAS-luciferase, luminescence, 20 h; Potency, µM (series often up to 53.6 µM), most hits filed as inhibitors;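 further: Gal4-VP16 expression switched on by copper sulfate through the metallothionein promoter; nearly all actives have a fitted effect of over 50% in size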
TGFb inhibitor: blocks TGF-b signaling; Potency, µM (titrated, usually from 46.1 µM), most hits filed as inhibitors; AID 588855; 410,000 compounds, 1.2% hits; HepG2 CAGA-GFP TGF-b/SMAD3 reporter, GFP fluorescence, 18 h; TGF-beta stimulated, 500 pg/mL final; further: nearly all actives have a fitted effect of over 65% in size
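First, reporter cells (HEPG2 CAGA-GFP) rested 2 h at 37 degrees C. Next, compounds were pinned in and TGF-beta added to 500 pg/mL final. After 18 h, GFP was imaged per cell and summed per well.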
HepG2 tox-1: counter-screen for TGF-b inhibitors: cytotoxicity in HepG2 cells | HepG2 CAGA-GFP viability, ATP luminescence, 18 h | Potency, µM (top dose mostly 46.1 µM), hits mostly cytotoxic | AID 588856 | 410,000 compounds, 0.76% hits
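HepG2 CAGA-GFP cells (1000/well, DMEM with 1% FBS) received compound, then TGF-beta at 500 pg/mL final, and were incubated 18 hours at 37 degrees C. Viability was read by CellTiter-Glo luminescence. Media-only wells were set as complete cell-killing and DMSO as no toxicity.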
S2 tox: viability counter-screen for ATXN expression inhibitors. S2 cells (HEK-293 line with an ATXN2-luciferase reporter) viability, CellTiter-Fluor protease fluorescence, 24 h. Potency, µM (series often up to 56.7 µM), usual class: cytotoxic. 400,000 compounds, 0.49% hits; further: nearly all actives have a fitted effect of over 40% in size
RORgamma inh: blocks mouse ROR gamma transcriptional activity; P51450; Drosophila S2 Gal4-RORgamma UAS-luciferase reporter, 20 h; Potency, µM (series often up to 53.6 µM), hits mostly inhibitors; 310,000 compounds, 5.4% hits; AID 2551; further: nearly all actives have a fitted effect of over 60% in size
Target sequence (P51450 whole entry, looked up, the tested form may be a part): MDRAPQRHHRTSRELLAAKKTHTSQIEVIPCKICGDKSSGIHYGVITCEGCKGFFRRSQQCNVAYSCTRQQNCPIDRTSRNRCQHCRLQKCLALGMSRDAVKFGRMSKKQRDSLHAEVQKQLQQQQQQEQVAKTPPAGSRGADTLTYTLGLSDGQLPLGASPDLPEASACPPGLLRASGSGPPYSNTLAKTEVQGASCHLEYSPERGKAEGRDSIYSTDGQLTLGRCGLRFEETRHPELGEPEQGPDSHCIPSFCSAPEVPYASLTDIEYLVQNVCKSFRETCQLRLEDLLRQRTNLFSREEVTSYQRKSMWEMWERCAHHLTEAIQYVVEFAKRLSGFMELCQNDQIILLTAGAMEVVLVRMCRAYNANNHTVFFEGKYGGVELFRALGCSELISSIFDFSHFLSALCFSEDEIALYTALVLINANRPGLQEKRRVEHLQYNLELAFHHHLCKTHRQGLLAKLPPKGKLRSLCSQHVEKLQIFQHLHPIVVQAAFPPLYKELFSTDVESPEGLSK
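A Gal4/UAS one-hybrid system in insect cells: metallothionein-promoter Gal4–ROR gamma fusion plus Photinus luciferase reporter. Copper sulfate 700 uM final, 20 hr ambient incubation, luminescent detection after 10 min with reagent.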
ATXN2 expr inh: reduces ATXN2 reporter expression in HEK-293 cells; HEK-293 ATXN2-luciferase reporter, luminescence, 24 h; 360,000 compounds, 0.72% hits; AID 1745845; Potency, µM (highest dose often 57 µM), hits mostly inhibitors; further: nearly all actives have a fitted effect of over 55% in size
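ATXN2-luciferase reporter cells (luciferase flanked by upstream and downstream ATXN2 gene portions) were treated 24 h at 37 °C with compounds at up to 57 uM. SteadyGlo luminescence gave expression; GF-AFC fluorescence gave viability.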
TGFb confirm: confirmation of TGF-b signaling inhibitors in HepG2 reporter cells; HepG2 CAGA-GFP TGF-b reporter, GFP fluorescence, 18 h; cells stimulated with TGF-beta, 500 pg/mL; 1,600 compounds, 63% hits; AID 720534; Potency, µM (highest dose often 46.1 µM), most hits filed as inhibitors; shares compounds with TGFb inhibitor; further: nearly all actives have a fitted effect of over 65% in size
HepG2 tox-2: counter-screen for TGF-b inhibitors: cytotoxicity in HepG2 cells | shares compounds with TGFb inhibitor | HepG2 CAGA-GFP viability, ATP luminescence, 18 h; cells stimulated with TGF-beta, 500 pg/mL | Potency, µM (doses to about 46.1 µM), most hits filed as inhibitors | 1,600 compounds, 27% hits | AID 720535; further: nearly all actives have a fitted effect of over 70% in size
CCL64 TGFb inh: TGF-b inhibition, CCL64 orthogonal assay; Potency, µM (titrated, usually from 46.1 µM), most hits filed as inhibitors; AID 720536; CCL64 CAGA-GFP reporter, TGF-b stimulated, GFP fluorescence, 18 h; 1,600 compounds, 41% hits; shares compounds with TGFb inhibitor; further: nearly all actives have a fitted effect of over 65% in size
COP TGFb inh: blocks TGF-b signaling in HepG2 COP reporter. shares compounds with TGFb inhibitor. HepG2 COP-GFP TGF-b reporter, GFP fluorescence, 18 h; cells stimulated by added recombinant TGF-beta. Potency, µM (highest dose often 46.1 µM), hits mostly inhibitors. 1,600 compounds, 3% hits; further: nearly all actives have a fitted effect of over 70% in size
Numbers stand for hits; . = inactive; ? = inconclusive; / = no result given; ! = not confirmed by another sample; [ ] = dose if it differs, or a comment. A selection: hits, their analogues and other compounds. The true share with any hit is near 6.3%. The call rests on the fitted dose curve; in most records, active means well fitted curve in the direction sought with a large enough effect; inconclusive means small, poorly fitted or top-dose-only effect, or another doubt; inactive means no such curve, though single readings can be large; an effect the other way counts as inactive or inconclusive.

SMILES | Gal4-VP16 FLuc | TGFb inhibitor | HepG2 tox-1 | S2 tox | RORgamma inh | ATXN2 expr inh | TGFb confirm | HepG2 tox-2 | CCL64 TGFb inh | COP TGFb inh
CCCCCCCCNC(=O)c1ccc(C)cc1 | . | / | / | / | . | / | / | / | / | /
O=C(C[C@H]1C/C=C\CC[C@H](Cc2ccc(F)cc2)C(=O)O[C@@H](c2ccccc2)CNC1=O)N[C@@H](CO)Cc1ccccc1 | / | 7.1µM | . | ? | / | ? | ? | ? | 13µM | .
CCN(CC)C(=O)[C@H]1C[C@H](CC(=O)NC/C=C(\C)CCC=C(C)C)C(=O)N2CCc3c([nH]c4cc(CCC(=O)N(C)C)ccc34)[C@]12C | / | 13µM | . | ? | / | ? | 23µM | ? | ? | .
O=C(COc1cccc(F)c1)N[C@@H](Cc1ccccc1)c1nc2ccccc2[nH]1 | . | ? | . | . | . | / | ? | . | . | .
C[C@]12c3[nH]c4ccc(Cl)cc4c3CCN1C(=O)[C@@H](CC(=O)NCCC1=CCCCC1)C[C@@H]2C(=O)N1CCOCC1 | / | ? | . | ? | / | ? | 16µM | . | ? | .
O=C(NCc1nnc2n1CCN(Cc1cccc(C(F)(F)F)c1)CC2)c1ccncc1 | / | / | / | . | / | / | / | / | / | /
CCn1c(C(O)c2ccccc2)nc2ccccc21 (configuration not stated) | . | . | . | . | . | . | / | / | / | /
O=C(O)C1CCCCC1C(=O)Nc1ccccc1F (configuration not stated) | . | . | . | . | . | . | / | / | / | /
O=S(Cc1ccc(Br)cc1)Cc1nnc(SCc2c(F)cccc2Cl)n1-c1ccccc1 (configuration not stated) | . | ? | . | . | ? | . | 12µM | ? | 15µM | .
Cc1ccc2nc(-c3ccc(NC(=S)NCC(C)(C)CN(C)C)cc3)sc2c1 | / | . | . | ? | / | / | / | / | / | /
CC(=O)N[C@@H](CO)C(=O)N[C@@H](CC(=O)O)C(=O)N[C@@H](CCCCN)C(=O)N1CCC[C@H]1C(=O)O | / | / | / | . | / | . | / | / | / | /
CC1(C(=O)NCc2ccc3c(c2)OCO3)CCN1Cc1csc2ccccc12 (configuration not stated) | / | 11µM | . | . | / | ? | 16µM | 23µM | 3.7µM | .
O=C(NCCc1cccs1)C1CC(c2ccccc2F)=NO1 (configuration not stated) | . | ? | . | . | . | . | . | . | . | .
Cc1ccc(Cl)cc1NC(=O)C[n+]1ccc(Cc2ccc([N+](=O)[O-])cc2)cc1 | . | . | . | . | . | . | / | / | / | /
O=C(CSc1ccc(-c2ccc(Br)cc2)nn1)NC1CCCC1 | . | . | . | . | . | . | / | / | / | /
CCCCC[C@H]1CN(CCc2ccccc2)C(=O)[C@@H]1CC(=O)NCc1ccc(OC)cc1 | . | 10µM | 7.1µM! | . | . | . | ? | . | ? | .
CCO[C@H]1OC(C(=O)Nc2ccccc2)=C[C@@H](c2ccc(C(F)(F)F)cc2)[C@@H]1CCCO | ? | 14.1µM | . | ? | . | ? | ? | . | ? | .
CCOc1ccccc1N=Nc1c(C)[nH]n(-c2nc(-c3ccccc3)cs2)c1=O | / | / | / | / | / | . | / | / | / | /
CCOc1ccc(/C=N/NC(=O)c2[nH]c3ccc(C)cc3c2C)cc1 | ? | . | . | . | ? | . | / | / | / | /
Cc1ccc(C)c(N2N=C(C(=O)Nc3ccccc3N3CCCC3)CCC2=O)c1 | . | 22µM | . | . | . | . | 12µM | . | ? | .
CCOc1ccc(S(=O)(=O)N2CCN(C(=S)NCc3ccco3)CC2)cc1 | . | 8.91µM | . | . | ? | . | ? | . | ? | .
C[C@]12c3[nH]c4cc(-c5ccco5)ccc4c3CCN1C(=O)[C@@H](CC(=O)NCCC1=CCCCC1)C[C@@H]2C(=O)N1CCOCC1 | / | 11µM | . | ? | / | . | ? | ? | ? | .
CCCn1c(=O)c2sccc2n2c(CCCC(=O)NC3CCCCC3)nnc12 | / | . | . | / | / | / | / | / | / | /
CC(=O)c1cccc(N=c2scc(-c3ccc(S(=O)(=O)N4CCOCC4)cc3)n2CCO)c1 | 2µM | ? | . | . | ? | . | . | . | ? | .
COCCNc1nc(N)c([N+](=O)[O-])c(NC2CCCCC2)n1 | . | . | . | . | . | . | / | / | / | /
SMILES | Gal4-VP16 FLuc | TGFb inhibitor | HepG2 tox-1 | S2 tox | RORgamma inh | ATXN2 expr inh | TGFb confirm | HepG2 tox-2 | CCL64 TGFb inh | COP TGFb inh
COc1ccc(C(=O)Nc2ccccc2SCc2cc(=O)n3nc(C)sc3n2)cc1OC | . | . | . | . | . | . | / | / | / | /
COc1ccc2[nH]c3c(C)c4ccncc4c(C)c3c2c1 | 4.5µM | 3.5µM | 11µM | ? | 3.2µM | 2µM | 2.3µM | 4.1µM | 2.6µM | ?
CC[C@@H]1/C=C(\C)C[C@H](C)C[C@H](OC)[C@H]2O[C@@](O)(C(=O)C(=O)N3CCCC[C@H]3C(=O)O[C@H](/C(C)=C/[C@@H]3CC[C@H](Cl)[C@H](OC)C3)[C@H](C)[C@@H](O)CC1=O)[C@H](C)C[C@@H]2OC | . | / | / | / | . | / | / | / | / | /
Cc1ccc(OCC(=O)NNC(=O)CSc2ncnc3sc(C)c(C)c23)cc1 | . | . | . | ? | . | . | / | / | / | /
CCCCCCCc1c(C)nc(N2CCOCC2)[nH]c1=O | . | . | . | . | . | . | / | / | / | /
Cc1ccccc1NC(=O)c1cc(C(=O)c2cc(Cl)ccc2O)cn(-c2ccccc2C)c1=O | . | 7.08µM | . | ? | ? | . | 16.4µM | ? | 13µM | .
CC(C)=CCC/C(C)=C/CNC(=O)C[C@H]1C[C@H](C(=O)N2CCOCC2)[C@@]2(C)c3[nH]c4ccc(Cl)cc4c3CCN2C1=O | / | 10µM | 18µM | . | / | . | 13µM | ? | 13µM | .
